# Legend:
# [1] = biological target: Protein kinase C gamma type (Homo sapiens) (UniProt P05129); settings: at 1 µM;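 further: each value is an averaged percent inhibition of the enzyme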
# [2] = biological target: T1, Protein kinase C iota type (Homo sapiens) (UniProt P41743); settings: at 0.1 µM
# T1 sequence (whole entry): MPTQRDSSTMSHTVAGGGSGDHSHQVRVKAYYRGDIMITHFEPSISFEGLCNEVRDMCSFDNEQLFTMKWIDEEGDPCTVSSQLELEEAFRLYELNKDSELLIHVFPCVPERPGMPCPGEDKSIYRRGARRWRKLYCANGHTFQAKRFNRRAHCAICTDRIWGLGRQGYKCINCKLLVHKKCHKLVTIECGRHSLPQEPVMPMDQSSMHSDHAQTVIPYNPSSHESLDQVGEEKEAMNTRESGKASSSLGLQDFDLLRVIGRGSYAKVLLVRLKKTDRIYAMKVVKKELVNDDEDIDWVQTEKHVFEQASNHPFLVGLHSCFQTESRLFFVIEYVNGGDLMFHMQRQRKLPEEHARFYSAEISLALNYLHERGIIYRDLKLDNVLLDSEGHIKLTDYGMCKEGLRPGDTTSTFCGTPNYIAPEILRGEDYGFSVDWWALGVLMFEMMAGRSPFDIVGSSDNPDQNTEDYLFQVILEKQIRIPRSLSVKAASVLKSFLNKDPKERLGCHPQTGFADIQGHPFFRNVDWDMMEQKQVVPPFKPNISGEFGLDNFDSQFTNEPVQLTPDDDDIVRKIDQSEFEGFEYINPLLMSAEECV
# [3] = biological target: T1, Protein kinase C iota type (Homo sapiens); settings: at 1 µM
# [4] = biological target: Protein kinase C theta type (Homo sapiens) (UniProt Q04759); settings: at 0.1 µM
# [5] = biological target: Protein kinase C theta type (Homo sapiens) (UniProt Q04759); settings: at 1 µM
# [6] = biological target: Protein kinase C beta type (Homo sapiens) (UniProt P05771); settings: at 0.1 µM
# [7] = biological target: Protein kinase C beta type (Homo sapiens) (UniProt P05771); settings: at 1 µM
# [8] = biological target: T2, Serine/threonine-protein kinase D1 (Homo sapiens) (UniProt Q15139); settings: at 0.1 µM
# T2 sequence (whole entry): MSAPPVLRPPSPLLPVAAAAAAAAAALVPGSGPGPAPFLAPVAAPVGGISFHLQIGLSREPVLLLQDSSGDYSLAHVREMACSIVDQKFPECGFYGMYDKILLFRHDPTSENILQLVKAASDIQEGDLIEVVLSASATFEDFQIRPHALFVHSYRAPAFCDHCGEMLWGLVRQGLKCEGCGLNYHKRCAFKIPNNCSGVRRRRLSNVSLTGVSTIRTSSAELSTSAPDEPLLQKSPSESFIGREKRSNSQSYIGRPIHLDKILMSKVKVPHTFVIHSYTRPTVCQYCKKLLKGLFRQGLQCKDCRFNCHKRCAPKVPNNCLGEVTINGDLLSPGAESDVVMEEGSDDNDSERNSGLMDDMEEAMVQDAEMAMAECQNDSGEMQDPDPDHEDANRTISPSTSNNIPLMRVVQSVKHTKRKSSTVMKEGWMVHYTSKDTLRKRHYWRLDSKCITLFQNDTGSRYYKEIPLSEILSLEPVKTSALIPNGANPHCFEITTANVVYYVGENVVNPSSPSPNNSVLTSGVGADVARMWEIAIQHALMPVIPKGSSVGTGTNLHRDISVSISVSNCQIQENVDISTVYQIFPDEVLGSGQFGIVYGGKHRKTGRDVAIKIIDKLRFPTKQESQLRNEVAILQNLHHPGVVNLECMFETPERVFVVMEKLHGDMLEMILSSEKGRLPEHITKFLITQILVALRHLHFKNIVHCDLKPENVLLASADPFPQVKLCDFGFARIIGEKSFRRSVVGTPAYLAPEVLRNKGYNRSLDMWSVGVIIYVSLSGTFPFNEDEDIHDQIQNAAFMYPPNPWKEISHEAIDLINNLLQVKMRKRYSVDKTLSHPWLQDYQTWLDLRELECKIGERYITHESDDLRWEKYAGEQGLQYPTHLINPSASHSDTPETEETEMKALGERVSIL
# [9] = biological target: T2, Serine/threonine-protein kinase D1 (Homo sapiens); settings: at 1 µM
# [10] = biological target: T3, Serine/threonine-protein kinase D2 (Homo sapiens) (UniProt Q9BZL6); settings: at 0.1 µM
# T3 sequence (whole entry): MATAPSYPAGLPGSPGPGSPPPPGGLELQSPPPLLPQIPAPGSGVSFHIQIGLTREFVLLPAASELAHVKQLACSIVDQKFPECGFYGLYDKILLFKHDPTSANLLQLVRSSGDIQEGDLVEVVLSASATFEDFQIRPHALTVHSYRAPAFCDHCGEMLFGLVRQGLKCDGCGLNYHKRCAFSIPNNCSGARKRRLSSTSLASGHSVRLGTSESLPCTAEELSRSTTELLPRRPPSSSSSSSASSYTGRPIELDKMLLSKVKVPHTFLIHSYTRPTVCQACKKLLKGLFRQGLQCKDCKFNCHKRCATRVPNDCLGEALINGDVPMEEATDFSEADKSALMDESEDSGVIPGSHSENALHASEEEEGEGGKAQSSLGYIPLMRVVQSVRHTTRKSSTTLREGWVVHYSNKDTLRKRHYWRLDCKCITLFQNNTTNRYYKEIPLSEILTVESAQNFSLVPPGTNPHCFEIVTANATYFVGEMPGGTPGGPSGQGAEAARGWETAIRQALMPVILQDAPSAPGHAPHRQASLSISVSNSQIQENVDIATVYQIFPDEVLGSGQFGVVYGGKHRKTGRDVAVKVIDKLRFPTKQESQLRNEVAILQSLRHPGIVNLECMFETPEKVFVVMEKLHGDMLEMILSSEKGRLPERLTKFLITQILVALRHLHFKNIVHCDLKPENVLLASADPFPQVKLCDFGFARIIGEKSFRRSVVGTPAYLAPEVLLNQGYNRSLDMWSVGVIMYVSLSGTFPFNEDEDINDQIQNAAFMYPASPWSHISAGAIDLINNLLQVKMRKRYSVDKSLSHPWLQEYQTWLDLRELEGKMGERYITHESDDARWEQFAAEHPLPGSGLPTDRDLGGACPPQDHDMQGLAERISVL
# [11] = biological target: T3, Serine/threonine-protein kinase D2 (Homo sapiens); settings: at 1 µM
# [12] = biological target: T4, Serine/threonine-protein kinase D3 (Homo sapiens) (UniProt O94806); settings: at 0.1 µM
# T4 sequence (whole entry): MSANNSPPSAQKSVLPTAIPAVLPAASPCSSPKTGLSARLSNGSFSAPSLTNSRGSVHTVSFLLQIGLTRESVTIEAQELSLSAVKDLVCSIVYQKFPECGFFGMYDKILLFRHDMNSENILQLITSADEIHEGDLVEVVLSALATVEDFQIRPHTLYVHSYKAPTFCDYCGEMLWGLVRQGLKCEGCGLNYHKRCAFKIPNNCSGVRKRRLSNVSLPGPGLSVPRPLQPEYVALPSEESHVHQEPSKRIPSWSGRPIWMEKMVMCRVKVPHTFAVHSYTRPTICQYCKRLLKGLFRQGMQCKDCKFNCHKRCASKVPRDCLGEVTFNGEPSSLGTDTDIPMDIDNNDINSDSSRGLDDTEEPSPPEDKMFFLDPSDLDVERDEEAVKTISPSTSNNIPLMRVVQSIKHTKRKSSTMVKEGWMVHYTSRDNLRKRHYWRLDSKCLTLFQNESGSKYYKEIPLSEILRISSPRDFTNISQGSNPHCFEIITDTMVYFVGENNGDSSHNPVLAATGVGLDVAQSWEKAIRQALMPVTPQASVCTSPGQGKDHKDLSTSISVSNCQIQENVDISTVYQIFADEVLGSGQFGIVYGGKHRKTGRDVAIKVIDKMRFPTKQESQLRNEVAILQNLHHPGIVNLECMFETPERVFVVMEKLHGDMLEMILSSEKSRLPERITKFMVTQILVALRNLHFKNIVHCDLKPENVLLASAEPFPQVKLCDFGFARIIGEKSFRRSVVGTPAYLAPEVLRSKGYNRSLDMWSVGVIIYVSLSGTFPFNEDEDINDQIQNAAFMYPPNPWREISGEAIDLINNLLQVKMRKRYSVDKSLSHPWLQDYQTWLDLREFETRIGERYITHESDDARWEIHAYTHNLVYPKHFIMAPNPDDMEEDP
# [13] = biological target: T4, Serine/threonine-protein kinase D3 (Homo sapiens); settings: at 1 µM
# [14] = biological target: T5, cGMP-dependent protein kinase 1 (Homo sapiens) (UniProt Q13976); settings: at 0.1 µM
# T5 sequence (whole entry): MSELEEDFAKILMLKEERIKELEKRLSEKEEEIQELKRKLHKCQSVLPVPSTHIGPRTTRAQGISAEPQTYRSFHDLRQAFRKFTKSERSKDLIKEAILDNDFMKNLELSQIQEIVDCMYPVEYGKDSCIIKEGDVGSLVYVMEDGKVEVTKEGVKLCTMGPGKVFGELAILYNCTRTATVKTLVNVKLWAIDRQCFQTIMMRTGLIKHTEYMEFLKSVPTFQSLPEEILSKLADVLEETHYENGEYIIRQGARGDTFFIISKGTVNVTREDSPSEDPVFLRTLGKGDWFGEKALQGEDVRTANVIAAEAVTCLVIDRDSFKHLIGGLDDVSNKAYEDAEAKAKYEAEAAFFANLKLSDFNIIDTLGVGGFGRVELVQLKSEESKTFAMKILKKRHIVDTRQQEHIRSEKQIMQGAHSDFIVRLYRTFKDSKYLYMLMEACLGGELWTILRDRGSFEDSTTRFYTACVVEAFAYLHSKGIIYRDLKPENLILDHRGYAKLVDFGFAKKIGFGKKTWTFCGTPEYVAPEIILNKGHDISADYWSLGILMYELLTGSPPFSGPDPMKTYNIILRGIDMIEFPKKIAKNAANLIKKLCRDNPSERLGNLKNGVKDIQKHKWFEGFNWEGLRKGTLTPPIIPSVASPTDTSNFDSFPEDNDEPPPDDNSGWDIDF
# [15] = biological target: T5, cGMP-dependent protein kinase 1 (Homo sapiens); settings: at 1 µM
# [16] = biological target: T6, cGMP-dependent protein kinase 2 (Homo sapiens) (UniProt Q13237); settings: at 0.1 µM
# T6 sequence (whole entry): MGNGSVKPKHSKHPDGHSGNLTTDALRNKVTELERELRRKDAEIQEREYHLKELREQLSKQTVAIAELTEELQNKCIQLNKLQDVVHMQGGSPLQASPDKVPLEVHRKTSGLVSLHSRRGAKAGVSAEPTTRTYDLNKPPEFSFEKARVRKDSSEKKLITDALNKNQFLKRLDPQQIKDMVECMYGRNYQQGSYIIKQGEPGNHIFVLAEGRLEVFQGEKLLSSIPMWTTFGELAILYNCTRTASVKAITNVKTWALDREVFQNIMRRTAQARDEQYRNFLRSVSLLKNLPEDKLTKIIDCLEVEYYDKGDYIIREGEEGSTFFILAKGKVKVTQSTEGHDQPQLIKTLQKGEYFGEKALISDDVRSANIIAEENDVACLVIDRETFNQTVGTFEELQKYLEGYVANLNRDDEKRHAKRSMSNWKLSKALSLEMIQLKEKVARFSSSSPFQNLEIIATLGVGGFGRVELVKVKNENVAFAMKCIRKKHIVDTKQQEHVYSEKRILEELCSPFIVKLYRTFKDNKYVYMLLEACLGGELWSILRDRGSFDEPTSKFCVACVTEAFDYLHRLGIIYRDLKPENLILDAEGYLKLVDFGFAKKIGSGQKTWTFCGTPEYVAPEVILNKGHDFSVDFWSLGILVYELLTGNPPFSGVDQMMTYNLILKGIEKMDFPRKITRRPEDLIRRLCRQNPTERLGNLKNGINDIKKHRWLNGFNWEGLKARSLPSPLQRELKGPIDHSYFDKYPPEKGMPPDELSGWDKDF
# [17] = biological target: T6, cGMP-dependent protein kinase 2 (Homo sapiens); settings: at 1 µM
# [18] = biological target: T7, cAMP-dependent protein kinase catalytic subunit PRKX (Homo sapiens) (UniProt P51817); settings: at 0.1 µM
# T7 sequence (whole entry): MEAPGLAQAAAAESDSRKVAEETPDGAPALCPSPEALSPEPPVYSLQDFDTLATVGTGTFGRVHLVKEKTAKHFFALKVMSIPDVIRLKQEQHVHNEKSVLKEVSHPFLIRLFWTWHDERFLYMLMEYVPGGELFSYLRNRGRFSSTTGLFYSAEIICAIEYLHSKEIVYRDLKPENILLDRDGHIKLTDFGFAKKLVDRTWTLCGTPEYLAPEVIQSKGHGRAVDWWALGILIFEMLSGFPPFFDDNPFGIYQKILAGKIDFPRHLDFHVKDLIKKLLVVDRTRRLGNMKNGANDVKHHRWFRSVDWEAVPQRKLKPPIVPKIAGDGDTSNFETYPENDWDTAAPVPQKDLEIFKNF
# [19] = biological target: T7, cAMP-dependent protein kinase catalytic subunit PRKX (Homo sapiens); settings: at 1 µM
# [20] = biological target: Rho-associated protein kinase 1 (Homo sapiens) (UniProt Q13464); settings: at 0.1 µM;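 further: values are mean percent inhibition of ROCK1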
# Rho-associated protein kinase 1 (Homo sapiens), sequence (Q13464 2-1354 limits assumed): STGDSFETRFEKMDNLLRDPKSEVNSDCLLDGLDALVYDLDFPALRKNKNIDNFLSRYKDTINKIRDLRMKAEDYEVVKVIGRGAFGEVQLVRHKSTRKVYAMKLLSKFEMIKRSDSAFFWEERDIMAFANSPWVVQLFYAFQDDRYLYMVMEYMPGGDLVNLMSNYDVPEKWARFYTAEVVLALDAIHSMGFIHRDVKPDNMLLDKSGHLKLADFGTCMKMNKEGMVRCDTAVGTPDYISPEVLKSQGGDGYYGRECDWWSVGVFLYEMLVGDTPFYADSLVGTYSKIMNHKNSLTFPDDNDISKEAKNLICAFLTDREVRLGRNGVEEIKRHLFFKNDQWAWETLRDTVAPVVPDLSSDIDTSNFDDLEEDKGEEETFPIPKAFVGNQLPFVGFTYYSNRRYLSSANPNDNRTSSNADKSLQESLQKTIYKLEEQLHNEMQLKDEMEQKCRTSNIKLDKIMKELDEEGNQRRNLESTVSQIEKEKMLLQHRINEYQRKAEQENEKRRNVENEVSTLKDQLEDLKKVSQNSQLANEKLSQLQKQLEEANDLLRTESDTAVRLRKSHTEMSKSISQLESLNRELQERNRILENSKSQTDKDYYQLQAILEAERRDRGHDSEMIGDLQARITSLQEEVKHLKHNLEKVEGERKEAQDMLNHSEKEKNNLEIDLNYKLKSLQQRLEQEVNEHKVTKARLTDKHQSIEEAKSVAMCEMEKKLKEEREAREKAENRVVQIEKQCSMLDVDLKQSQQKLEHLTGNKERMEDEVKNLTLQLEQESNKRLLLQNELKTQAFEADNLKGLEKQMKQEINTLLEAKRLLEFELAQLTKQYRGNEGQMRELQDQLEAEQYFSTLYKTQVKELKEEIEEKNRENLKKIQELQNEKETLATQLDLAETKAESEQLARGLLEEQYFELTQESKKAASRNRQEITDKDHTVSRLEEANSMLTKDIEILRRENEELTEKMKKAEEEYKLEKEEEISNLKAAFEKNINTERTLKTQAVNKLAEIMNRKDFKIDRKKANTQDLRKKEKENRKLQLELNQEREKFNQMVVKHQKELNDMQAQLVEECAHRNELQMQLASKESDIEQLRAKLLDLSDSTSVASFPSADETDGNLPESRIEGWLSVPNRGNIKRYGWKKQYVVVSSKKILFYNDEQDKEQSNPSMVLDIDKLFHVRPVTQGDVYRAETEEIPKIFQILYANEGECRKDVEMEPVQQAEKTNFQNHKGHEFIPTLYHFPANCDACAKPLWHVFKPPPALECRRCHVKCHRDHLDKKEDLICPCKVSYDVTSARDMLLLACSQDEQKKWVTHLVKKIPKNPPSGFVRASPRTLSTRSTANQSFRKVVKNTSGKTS
# Protein kinase C beta type (Homo sapiens), sequence (P05771 2-671 limits assumed): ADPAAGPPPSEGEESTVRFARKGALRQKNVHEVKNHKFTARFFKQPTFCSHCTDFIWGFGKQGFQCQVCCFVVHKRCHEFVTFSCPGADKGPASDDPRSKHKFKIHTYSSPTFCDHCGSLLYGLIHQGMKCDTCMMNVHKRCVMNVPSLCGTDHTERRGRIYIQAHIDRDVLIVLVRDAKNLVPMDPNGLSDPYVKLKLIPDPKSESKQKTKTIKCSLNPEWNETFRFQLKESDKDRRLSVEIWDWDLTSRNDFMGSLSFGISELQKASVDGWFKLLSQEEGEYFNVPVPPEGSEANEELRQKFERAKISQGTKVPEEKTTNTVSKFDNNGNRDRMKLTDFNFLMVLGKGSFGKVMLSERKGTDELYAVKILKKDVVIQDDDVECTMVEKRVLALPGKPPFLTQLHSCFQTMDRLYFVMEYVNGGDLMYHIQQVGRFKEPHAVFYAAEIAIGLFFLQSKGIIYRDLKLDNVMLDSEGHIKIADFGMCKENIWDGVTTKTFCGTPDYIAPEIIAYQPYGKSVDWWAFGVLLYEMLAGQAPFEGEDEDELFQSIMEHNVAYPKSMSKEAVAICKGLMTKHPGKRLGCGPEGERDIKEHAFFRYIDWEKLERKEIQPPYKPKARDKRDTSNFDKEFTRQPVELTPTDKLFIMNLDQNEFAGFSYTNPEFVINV
# Protein kinase C theta type (Homo sapiens), sequence (Q04759 whole entry, looked up): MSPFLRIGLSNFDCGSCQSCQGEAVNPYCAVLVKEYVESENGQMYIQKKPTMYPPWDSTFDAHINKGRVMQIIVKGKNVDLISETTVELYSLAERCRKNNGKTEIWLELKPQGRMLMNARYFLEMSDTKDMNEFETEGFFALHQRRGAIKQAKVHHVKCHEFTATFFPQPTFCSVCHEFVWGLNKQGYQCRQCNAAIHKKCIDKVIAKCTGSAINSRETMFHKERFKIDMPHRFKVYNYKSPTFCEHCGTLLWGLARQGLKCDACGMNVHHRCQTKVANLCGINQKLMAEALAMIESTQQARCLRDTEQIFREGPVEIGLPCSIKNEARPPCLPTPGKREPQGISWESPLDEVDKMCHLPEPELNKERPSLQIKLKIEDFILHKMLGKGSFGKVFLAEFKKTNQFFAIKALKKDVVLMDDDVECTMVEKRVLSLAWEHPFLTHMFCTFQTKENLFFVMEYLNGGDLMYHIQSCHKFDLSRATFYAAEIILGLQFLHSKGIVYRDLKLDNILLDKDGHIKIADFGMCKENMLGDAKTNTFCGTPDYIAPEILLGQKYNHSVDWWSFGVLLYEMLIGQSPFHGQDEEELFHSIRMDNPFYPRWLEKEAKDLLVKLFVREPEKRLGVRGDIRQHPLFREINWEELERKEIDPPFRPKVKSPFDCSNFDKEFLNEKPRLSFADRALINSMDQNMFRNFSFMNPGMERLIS
Compound,inhibition [1] [%],inhibition [2] [%],inhibition [3] [%],inhibition [4] [%],inhibition [5] [%],inhibition [6] [%],inhibition [7] [%],inhibition [8] [%],inhibition [9] [%],inhibition [10] [%],inhibition [11] [%],inhibition [12] [%],inhibition [13] [%],inhibition [14] [%],inhibition [15] [%],inhibition [16] [%],inhibition [17] [%],inhibition [18] [%],inhibition [19] [%],inhibition [20] [%]
NS(=O)(=O)c1ccc(NC=C2C(=O)Nc3ccc4ncsc4c32)cc1,9.7,2.56,5.28,3.44,11.8,2.28,6.13,28.5,78.4,21.3,79,19.4,76.3,6.31,28.6,18.4,61.7,2.2,12.2,15.5
COc1ccc2ncnc(Nc3ccc(OCc4ccccc4)cc3)c2c1,5.03,0.61,-0.95,1.21,1.19,0.9,1.9,3.89,3.35,0.24,2.88,0.89,2.6,0.77,1.95,0.94,2.5,1.23,1.9,-0.05
CC(C)c1ccc2c(c1)NC(=O)/C2=N/Nc1ccc(S(N)(=O)=O)cc1,-0.76,-1.39,-2.44,-0.41,-0.44,-0.24,0.73,0.07,0.8,-0.15,-0.41,-0.27,-0.32,-1.53,1.06,-0.39,-0.18,0.2,-0.32,-1.01
COc1cc(Nc2nccc(-c3cnn4ncccc34)n2)cc(OC)c1,16.8,-0.04,0.62,0.09,6.77,1.8,16.9,1.77,16.4,2.57,15.9,-0.68,19.6,12.2,57.2,3.45,24.4,0.67,0.29,0.75

# From ChEMBL document CHEMBL1961873, “Compounds: GSK PKIS; Assays: Nanosyn kinase panel” (2012)
